Each structure is given as a SMILES string.

Format in all cases: functional
The test system of test [1] is Plasmodium falciparum. Kind of test: GSK_TCMDC: Inhibition of Plasmodium falciparum 3D7 in whole red blood cells, using parasite LDH activity as an index of growth. Test compounds present at 2uM.
The subject of test [2] is Plasmodium falciparum. Briefly: GSK_TCMDC: Inhibition of Plasmodium falciparum Dd2 in whole red blood cells, using parasite LDH activity as an index of growth. Test compounds present at 2uM.
The next test has as its system HepG2. Kind of test: GSK_TCMDC: Percent inhibition of human HepG2 cell line. Test compounds present at 10uM.

For the compound `N#Cc1cccc(CN2CCCN(Cc3ccc(C(=O)Nc4ccc(Cl)cc4)cc3)CC2)c1.O=C(O)C(F)(F)F`, the Inhibition was found to be 98% in the test on Plasmodium falciparum [1], 21% with Plasmodium falciparum [2] and 48% with HepG2.

Turning to `CCOc1ccc(N2CCN(CCCCNC(=O)c3ccc(NC(=O)c4ccc(Cl)cc4)cc3)CC2)c(OCC)c1`, the Inhibition with Plasmodium falciparum [1] is given as 100%; with Plasmodium falciparum [2], 65%; in the test on HepG2, 36%.

As for `CCn1cc(C=C2Oc3c(ccc(O)c3CN3CCCCC3)C2=O)c2ccccc21`, the figures for the Inhibition with Plasmodium falciparum [1], in the test on Plasmodium falciparum [2] and with HepG2 were 100%, 99% and 0%, respectively.

As to `OC(CNCc1ccccc1OCc1ccccc1)c1cc(Br)cs1` (centres undefined), the Inhibition in the test with Plasmodium falciparum [1] is 97%; with Plasmodium falciparum [2], 88%; with HepG2, 16%.

Consider `NCc1cccc(-c2ccc3ccnc(N)c3c2)c1`, for which the Inhibition with Plasmodium falciparum [1] is on record as 100%; in the test on Plasmodium falciparum [2], 96%; in the test with HepG2 it was 7%.

Take `Cc1ccc2c(Cl)c(C(=O)N3CCCc4ccccc43)sc2c1`: the Inhibition in the test on Plasmodium falciparum [1] was 99%; in the test on Plasmodium falciparum [2], 15%; with HepG2 it was 4%.

For the compound `Cc1cc(C(=O)Nc2ccc(OCc3ccccc3)cc2)on1`, the Inhibition in the test on Plasmodium falciparum [1] is on record as 87%; in the test with Plasmodium falciparum [2], 89%; in the test with HepG2, 1%.

For the compound `CCn1c(-c2nonc2N)nc2c(C#CC(C)(C)O)ncc(OCCNCCc3ccc(OC)cc3)c21.O=C(O)C(F)(F)F`, the Inhibition in the test on Plasmodium falciparum [1] was determined as 91%; with Plasmodium falciparum [2], 44%; with HepG2, 4%.

With `O=C(NC1CCN(Cc2ccccc2)CC1)c1ccc(-c2nc3cc(Cl)c(Cl)cc3[nH]2)c(F)c1`, the Inhibition with Plasmodium falciparum [1] came out at 100%; in the test on Plasmodium falciparum [2] it was 83%; with HepG2 it was 4%.

As for `CC(=O)Nc1ccc(CN2Cc3ccc(NC(=O)Nc4ccc(Oc5ccccc5)cc4)cc3C2)s1`, the figures for the Inhibition with Plasmodium falciparum [1], in the test with Plasmodium falciparum [2] and with HepG2 were 91%, 25% and 9%, respectively.

On to `CCc1cn(CCc2ccccc2)c2ccc(C(=O)N[C@@H](Cc3ccccc3)[C@H](O)CNC(C)(C)CCCC(C)C)cc12.O=CO`, for which the Inhibition was found to be 98% with Plasmodium falciparum [1], 99% in the test on Plasmodium falciparum [2] and 66% in the test on HepG2.

Take `COc1ccc2cc(C(c3nnnn3CC3CCCO3)N3CCc4ccccc43)c(=O)[nH]c2c1` (centres undefined): the Inhibition in the test on Plasmodium falciparum [1] is on record as 94%; with Plasmodium falciparum [2], 3%; with HepG2, 0%.

In the case of `COc1ccc(-c2cc(NCc3ccc(-n4ccnc4)cc3)nc(Nc3ccccc3)n2)cc1`, the Inhibition with Plasmodium falciparum [1] is 100%; with Plasmodium falciparum [2] it was 79%; in the test on HepG2 it was 8%.

For the compound `N#Cc1cc([N+](=O)[O-])ccc1-n1nc(-c2cccc(Cl)c2)n(Cc2ccco2)c1=S`, the Inhibition was 100% with Plasmodium falciparum [1], 100% with Plasmodium falciparum [2] and 12% in the test with HepG2.

Regarding `Cc1cccc2nc(-c3ccc(-c4cccc(CN5CCN(CCN6CCOCC6)CC5)c4)s3)[nH]c12.O=C(O)C(F)(F)F`, the values for the Inhibition with Plasmodium falciparum [1], with Plasmodium falciparum [2] and in the test on HepG2 were 100%, 83% and 33%, respectively.

Take `O=C(NCCc1ccc(Cl)c(Cl)c1)C1CCCN(C(=O)c2ccc(O)c(-c3ccc(Cl)c(Cl)c3)c2)C1` (centres undefined): the values for the Inhibition in the test with Plasmodium falciparum [1], in the test on Plasmodium falciparum [2] and in the test on HepG2 were 96%, 65% and 0%, respectively.

`Cc1cccc2nc(-c3cccc(-c4cccc(NC(=O)c5csnn5)c4)c3)[nH]c12`: the figures for the Inhibition in the test on Plasmodium falciparum [1], in the test on Plasmodium falciparum [2] and in the test on HepG2 were 98%, 49% and 10%, respectively.

In the case of `Cn1nccc1C(=O)NCCNCc1cccc(-c2ccc(-c3nc4cc(C(F)(F)F)ccc4[nH]3)s2)c1.O=C(O)C(F)(F)F`, the figures for the Inhibition with Plasmodium falciparum [1], in the test on Plasmodium falciparum [2] and in the test with HepG2 were 100%, 99% and 36%, respectively.

In the case of `COCn1ncc2cc(-c3cccc(NC(=O)c4csc(NC(C)=O)n4)c3)ccc21`, the Inhibition is 89% in the test with Plasmodium falciparum [1], 68% with Plasmodium falciparum [2] and 0% with HepG2.

As to `COc1cc2nc(NCCCN3CCCCC3)nc(NCc3ccccc3)c2cc1OC`, the Inhibition turned out to be 100% in the test on Plasmodium falciparum [1], 3% in the test with Plasmodium falciparum [2] and 12% with HepG2.

As for `COc1ccc(C(=O)CCC(=O)N(Cc2ccc(-c3ccc(CNCCc4ccc(S(C)(=O)=O)cc4)cn3)cc2)Cc2ccc3c(c2)OCO3)cc1F.O=C(O)C(F)(F)F`, the results for the Inhibition in the test on Plasmodium falciparum [1], in the test on Plasmodium falciparum [2] and in the test on HepG2 were 95%, 41% and 13%, respectively.

Turning to `COc1cc(CN2CCC(N3CCc4cc(NC(=O)c5cc(C)on5)ccc43)C2)ccc1F` (centres undefined), the results for the Inhibition with Plasmodium falciparum [1], in the test with Plasmodium falciparum [2] and in the test on HepG2 were 91%, 96% and 1%, respectively.

Regarding `CC(C)c1sc(N2CCN(C)CC2)nc1C(=O)Nc1cccc2c1CCCC2.O=C(O)C(F)(F)F`, the results for the Inhibition with Plasmodium falciparum [1], in the test on Plasmodium falciparum [2] and with HepG2 were 98%, 50% and 3%, respectively.

For `CC(Oc1ccc(NC(=O)c2cccs2)cc1)C(=O)c1ccc(Cl)cc1` (centres undefined), the Inhibition in the test with Plasmodium falciparum [1] amounted to 92%; in the test with Plasmodium falciparum [2] it was 83%; in the test on HepG2, 0%.

As to `Fc1ccc2[nH]c(-c3ccc(-c4cccc(CN5CCCCC5)c4)cc3)nc2c1.O=C(O)C(F)(F)F`, the Inhibition in the test on Plasmodium falciparum [1] stood at 100%; with Plasmodium falciparum [2], 100%; in the test on HepG2 it was 10%.

In the case of `CCCCSc1nc2c(c(=O)n1Cc1ccco1)C1(CCCCC1)Cc1ccccc1-2`, the Inhibition with Plasmodium falciparum [1] stood at 96%; with Plasmodium falciparum [2], 78%; in the test on HepG2 it was 13%.

On to `COc1ccccc1C1CCN(C2CCC(NC(=O)c3cc4cc(C(C)C)ccc4[nH]3)CC2)CC1` (centres undefined), for which the Inhibition came to 100% in the test on Plasmodium falciparum [1], 98% in the test with Plasmodium falciparum [2] and 100% with HepG2.

As to `COc1c(C2CCN(CCCCNC(=O)c3ccc(C)c(-c4ccc(C(F)(F)F)cc4)c3)CC2)ccc2c1CCCC2`, the Inhibition with Plasmodium falciparum [1] was 86%; in the test on Plasmodium falciparum [2] it was 79%; with HepG2 it was 76%.
